Experimental data published in PubChem BioAssay (NCI).
Compounds without any hit were thinned out: in the full panel of roughly 83,000, 20% have a hit.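 Plates (96-well) were seeded with cells, treated with compound at one concentration, and incubated for 48 hours before percent growth was determined.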 Active and inactive are the calls of the source. Rule for the calls: active = growth percent below 10; inactive = the rest.

How the values were obtained:
Assay in all cases: NCI-60 one-dose screen, 48 h (100 = growth as untreated, 0 = no growth, -100 = all killed)
Conditions in all cases: 10 µM unless noted
DU-145 prostate = system: DU-145 prostate
K-562 leukemia = system: K-562 leukemia
MALME-3M melanoma = system: MALME-3M melanoma
MDA-MB-231 breast = system: MDA-MB-231 breast
RXF 393 renal = system: RXF 393 renal
SF-268 CNS = system: SF-268 CNS
SF-295 CNS = system: SF-295 CNS
SF-539 CNS = system: SF-539 CNS
UACC-257 melanoma = system: UACC-257 melanoma
HCT-15 colon = system: HCT-15 colon
HT29 colon = system: HT29 colon
SNB-75 CNS = system: SNB-75 CNS
SNB-19 CNS = system: SNB-19 CNS
U251 CNS = system: U251 CNS
PC-3 prostate = system: PC-3 prostate
SK-MEL-5 melanoma = system: SK-MEL-5 melanoma
UACC-62 melanoma = system: UACC-62 melanoma
LOX IMVI melanoma = system: LOX IMVI melanoma
SK-MEL-28 melanoma = system: SK-MEL-28 melanoma

Measured: growth

COC(=O)c1cccc(NC2=C(Cl)C(=O)C(C)=C(C)C2=O)c1
active: K-562 leukemia 5.25%
inactive: DU-145 prostate 110% | MALME-3M melanoma 95.8% | MDA-MB-231 breast 36.5% | RXF 393 renal 104% | SF-268 CNS 97.4% | SF-295 CNS 108% | SF-539 CNS 99.3% | UACC-257 melanoma 108% | HCT-15 colon 112% | HT29 colon 105% | SNB-75 CNS 60.7% | SNB-19 CNS 87% | U251 CNS 102% | PC-3 prostate 71.9% | SK-MEL-5 melanoma 95.6% | UACC-62 melanoma 85.5% | LOX IMVI melanoma 69% | SK-MEL-28 melanoma 110%

Cc1csc(/N=C(N)/N=C(\N)c2cccnc2)n1
inactive: DU-145 prostate 96.8% | K-562 leukemia 42.4% | MALME-3M melanoma 60.7% | MDA-MB-231 breast 86.9% | RXF 393 renal 89.7% | SF-268 CNS 77.2% | SF-295 CNS 48.4% | SF-539 CNS 79.5% | UACC-257 melanoma 95.5% | HCT-15 colon 42.7% | HT29 colon 59% | SNB-75 CNS 41.7% | SNB-19 CNS 69.4% | U251 CNS 76.5% | PC-3 prostate 69.2% | SK-MEL-5 melanoma 80.3% | UACC-62 melanoma 40.2% | LOX IMVI melanoma 74.7% | SK-MEL-28 melanoma 65.3%

COc1ccc(/C=N/N=C(/c2ccccc2)c2ccc3nc(-c4ccc(Cl)cc4)[nH]c3c2)cc1
inactive: DU-145 prostate 86.5% | K-562 leukemia 47.9% | MALME-3M melanoma 90.6% | MDA-MB-231 breast 95% | RXF 393 renal 83.3% | SF-268 CNS 88.7% | SF-295 CNS 81.3% | SF-539 CNS 87.7% | UACC-257 melanoma 101% | HCT-15 colon 59.7% | HT29 colon 65.7% | SNB-75 CNS 106% | SNB-19 CNS 84.2% | U251 CNS 79.4% | PC-3 prostate 54.7% | SK-MEL-5 melanoma 81% | UACC-62 melanoma 91.9% | LOX IMVI melanoma 77.6% | SK-MEL-28 melanoma 88.4%

C(=N\Nc1nc(N/N=C/c2ccc3c(c2)OCO3)nc(N2CCCCC2)n1)/c1ccc2c(c1)OCO2
inactive: DU-145 prostate 99.8% | K-562 leukemia 41.1% | MALME-3M melanoma 120% | MDA-MB-231 breast 90.7% | RXF 393 renal 79.7% | SF-268 CNS 100% | SF-295 CNS 77.8% | SF-539 CNS 87.6% | UACC-257 melanoma 108% | HCT-15 colon 33.8% | HT29 colon 38.2% | SNB-75 CNS 113% | SNB-19 CNS 80.3% | U251 CNS 81.4% | PC-3 prostate 73.6% | SK-MEL-5 melanoma 96.8% | UACC-62 melanoma 102% | LOX IMVI melanoma 47.9% | SK-MEL-28 melanoma 109%

COc1ccc2c(c1)c(-c1nn3cc(-c4ccncc4)nc3s1)cn2C
inactive: DU-145 prostate 93.9% | K-562 leukemia 28.4% | MALME-3M melanoma 89.9% | MDA-MB-231 breast 77% | RXF 393 renal 83.2% | SF-268 CNS 79% | SF-295 CNS 75.3% | SF-539 CNS 84% | UACC-257 melanoma 116% | HCT-15 colon 60.7% | HT29 colon 79.2% | SNB-75 CNS 29.6% | SNB-19 CNS 86.1% | U251 CNS 83% | PC-3 prostate 71.2% | SK-MEL-5 melanoma 86.3% | UACC-62 melanoma 68.7% | LOX IMVI melanoma 65.9% | SK-MEL-28 melanoma 114%

Cc1ccc2c(n1)C(=O)C(Cl)=C(Nc1cc(C(F)(F)F)cc(C(F)(F)F)c1)C2=O
inactive: DU-145 prostate 95.3% | MALME-3M melanoma 47.9% | MDA-MB-231 breast 87.1% | RXF 393 renal 74.5% | SF-268 CNS 87.1% | SF-295 CNS 95.7% | SF-539 CNS 93.9% | UACC-257 melanoma 75.2% | HT29 colon 102% | SNB-75 CNS 98.3% | SNB-19 CNS 90.6% | U251 CNS 85.2% | PC-3 prostate 80.5% | SK-MEL-5 melanoma 77% | UACC-62 melanoma 79.9% | LOX IMVI melanoma 66.2% | SK-MEL-28 melanoma 88.7%
active: K-562 leukemia 4.18% | HCT-15 colon 6.82%

O=C1[C@@H]2Cc3c([nH]c4ccccc34)[C@@H](c3ccc(Cl)cc3)N2C(=O)CN1C1CCN(Cc2c(F)cccc2F)CC1
active: HT29 colon -10.2%
inactive: DU-145 prostate 49.2% | K-562 leukemia 16.8% | MALME-3M melanoma 88.8% | MDA-MB-231 breast 66.4% | RXF 393 renal 44.4% | SF-268 CNS 39.2% | SF-295 CNS 41.4% | SF-539 CNS 60.9% | UACC-257 melanoma 51.1% | HCT-15 colon 24.3% | SNB-75 CNS 25.9% | SNB-19 CNS 47.8% | U251 CNS 38% | PC-3 prostate 13.8% | SK-MEL-5 melanoma 48.8% | UACC-62 melanoma 40.7% | LOX IMVI melanoma 21.3% | SK-MEL-28 melanoma 64.8%

Brc1ccc2[nH]cc(-c3nn4cc(-c5nccs5)nc4s3)c2c1
active: MALME-3M melanoma -7.45% | MDA-MB-231 breast -13.5% | RXF 393 renal -46.4% | SNB-75 CNS -1.58% | PC-3 prostate 9.64% | LOX IMVI melanoma 8.86%
inactive: DU-145 prostate 20.8% | K-562 leukemia 13.1% | SF-268 CNS 31.7% | SF-295 CNS 37.1% | SF-539 CNS 29.7% | UACC-257 melanoma 56.8% | HCT-15 colon 10.2% | HT29 colon 40.9% | SNB-19 CNS 61.1% | U251 CNS 61.3% | SK-MEL-5 melanoma 73.1% | UACC-62 melanoma 79.3% | SK-MEL-28 melanoma 49.6%
